Screening results (PubChem)
Anthrax LF inh2: inhibitors of Bacillus anthracis lethal factor protease; P15917; multiplex microsphere protease cleavage assay, LF; AID 588501; hit rate 0.12% among 360,000; inhibition, % at 10 µM; also: plate controls were buffer without enzyme for full effect and enzyme alone for no effect
Target sequence (P15917 whole entry, looked up): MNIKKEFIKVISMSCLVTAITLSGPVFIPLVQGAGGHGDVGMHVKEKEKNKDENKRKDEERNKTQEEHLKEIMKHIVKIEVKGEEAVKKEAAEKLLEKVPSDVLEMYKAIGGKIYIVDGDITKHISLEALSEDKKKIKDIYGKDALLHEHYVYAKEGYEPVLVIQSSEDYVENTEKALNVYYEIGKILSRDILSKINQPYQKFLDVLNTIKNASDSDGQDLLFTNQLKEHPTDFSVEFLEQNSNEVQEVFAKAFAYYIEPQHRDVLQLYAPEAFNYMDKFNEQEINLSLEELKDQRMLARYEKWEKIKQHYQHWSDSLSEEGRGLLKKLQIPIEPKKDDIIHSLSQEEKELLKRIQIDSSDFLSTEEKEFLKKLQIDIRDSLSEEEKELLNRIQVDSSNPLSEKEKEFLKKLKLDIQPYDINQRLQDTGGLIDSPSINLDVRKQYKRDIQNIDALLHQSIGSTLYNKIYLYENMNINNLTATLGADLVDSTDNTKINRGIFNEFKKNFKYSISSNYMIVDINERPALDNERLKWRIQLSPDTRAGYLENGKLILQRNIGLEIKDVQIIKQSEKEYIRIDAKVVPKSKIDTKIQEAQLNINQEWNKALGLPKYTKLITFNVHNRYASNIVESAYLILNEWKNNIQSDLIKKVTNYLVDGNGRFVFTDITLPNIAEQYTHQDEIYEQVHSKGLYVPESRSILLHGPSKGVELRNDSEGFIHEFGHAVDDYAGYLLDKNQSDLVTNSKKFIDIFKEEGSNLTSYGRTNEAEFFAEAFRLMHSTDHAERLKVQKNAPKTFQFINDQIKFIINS
Bead autofluor: flagged as autofluorescent in microsphere protease counterscreen. compound autofluorescence counterscreen, microsphere flow cytometry; hits give high values. fluorescence intensity (no concentration beside the values). hit rate 3.1% among 360,000; in the data active = fluorescence intensity above about 16000; inconclusive = no clear call, values can overlap the other calls
BoNT F protease: BoNT F light chain protease inhibition; hit rate 0.22% among 360,000; Multiplex microsphere protease cleavage assay, flow cytometry; AID 588497; inhibition, % at 10 µM; in the data active = inhibition above about 35%, passing the limit was not always enough; inconclusive = no clear call, values can overlap the other calls; also: plate controls were buffer without enzyme for full effect and enzyme alone for no effect
BJeLR viability: BJeLR cell viability loss | BJeLR (HRASV12) viability, CellTiter-Glo ATP luminescence, 48 h | inhibition, % (concentration not given with the values) | hit rate 0.17% among 300,000; in the data active = inhibition above about 50%; inconclusive = no clear call, values can overlap the other calls
BoNT-A LC inh2: BoNT A light chain protease inhibition; multiplex microsphere protease substrate cleavage, flow cytometry; inhibition, % at 10 µM; hit rate 0.17% among 360,000; also: plate controls were buffer without enzyme for full effect and enzyme alone for no effect
3CLpro inhibitor: SARS-CoV 3CLpro protease inhibition; P0C6X7; recombinant SARS-CoV 3CLpro, quenched FRET peptide cleavage; inhibition, % at 6 µM; hit rate 0.14% among 290,000; AID 1706; in the data active = inhibition above about 12%
* = called active by the depositor; ? = inconclusive; . = no result given. Hits are enriched below; roughly 3.6% of the tested compounds scored in any of these assays. Rule as the data show it, unless noted: active = inhibition above about 30%; inconclusive = no clear call, values can overlap the other calls; inactive = below that.

SMILES | Anthrax LF inh2 | Bead autofluor | BoNT F protease | BJeLR viability | BoNT-A LC inh2 | 3CLpro inhibitor
Cc1ccc(N2CC(C(=O)Nc3ccccc3C(=O)NC3CCCCC3)CC2=O)cc1 (stereo not given) | -2 | 4496 | -5 | 3 | 0 | 5
Cc1[nH]n(-c2ccccc2)c(=O)c1-c1ccc(Cl)cc1 | -1 | 4665 | -8 | 0 | 0 | 10
O=C(Nc1ccncc1)c1cc(C2CCCCN2C(=O)CCCc2ccccc2)on1 (stereo not given) | -4 | 3888 | 3 | . | 0 | .
CCOC(=O)N(C)c1ccc(C(O)(C(=O)OCC)C(F)(F)F)cc1 (stereo not given) | -1 | 22785* | 0 | 4 | -1 | -2
COc1ccccc1/C(O)=C(\C#N)c1nc2ccccc2[nH]1 | -9 | 4739 | -8 | -5 | 0 | 5
COc1ccc(N(CC(=O)Nc2cccc(C)c2C)S(=O)(=O)c2c(C)n[nH]c2C)cc1 | -1 | 20057* | -1 | -6 | ? | 0
COc1cc(C(O)c2nc3ccccc3n2C(C)C)cc(OC)c1OC (stereo not given) | -1 | 3348 | 6 | -1 | -4 | 3
CN1CCC(N(C)C(=O)COc2ccccc2Cl)CC1 | -5 | 3345 | -5 | . | 0 | .
Cn1c(SCC(=O)N2CCCCC2)nnc1-c1ccc(S(=O)(=O)N2CCOCC2)cc1 | -4 | 17538* | -5 | -1 | -3 | -2
CN(C)c1oc(-c2ccccc2Cl)nc1C#N | -2 | 10580 | 0 | 8 | 0 | -5
Cc1c(NS(=O)(=O)N2CCCC2)c(=O)n(-c2ccccc2)n1C | -2 | 22285* | 4 | -2 | 1 | 3
c1ccc2c(COn3nnc4ccccc43)cccc2c1 | 1 | 21859* | 0 | 3 | 2 | -4
Cc1ncc(S(=O)(=O)c2ccccc2)c(-c2ccccc2)n1 | -5 | 3353 | -2 | -10 | 0 | 1
Cc1cccc(N2CCN(C(=O)c3ccc(CS(=O)(=O)c4ccccc4C)o3)CC2C)c1 (stereo not given) | -2 | 21673* | 1 | 29 | ? | -4
COc1ccc2nc(SCC(=O)NCc3ccc(S(N)(=O)=O)cc3)[nH]c2c1 | -6 | 4101 | ? | -21 | 0 | -1
COc1ccc(-c2nnc3ccc(SC)nn23)cc1 | -4 | 17068* | 12 | -4 | 10 | 1
Nc1c(S(=O)(=O)c2cccs2)c2nc3ccccc3nc2n1Cc1cccs1 | -1 | 2901 | -4 | 5 | 0 | -6
Oc1ccc(C=NCC2COc3ccccc3O2)cc1 (stereo not given) | 0 | 20126* | -1 | -22 | 2 | 3
COc1ccc(/C=C/C(=O)NCCCNC(=O)/C=C/c2ccc(OC)c(OC)c2)cc1OC | -2 | 5572 | -4 | -11 | 0 | .
CCOC(=O)c1[nH]c(C)c(C(=O)NCCCN2CCOCC2)c1C | -3 | 10335 | 8 | 1 | 1 | 3
Cc1ccc(-c2cc(C(=O)Nc3c(C)n(C)n(-c4ccccc4)c3=O)[nH]n2)c(O)c1 | -2 | 22384* | 0 | -4 | ? | -4
CCN(CC(=O)Nc1c(F)cccc1F)C(=O)C1COc2ccccc2O1 (stereo not given) | -4 | 2951 | -8 | . | 0 | .
CC(=O)c1ccc(NS(=O)(=O)Cc2ccccc2)cc1 | 4 | 12649 | 0 | -3 | 1 | 4
CC(C)OC(=O)CSc1nnc(-c2cnccn2)n1-c1ccc(Cl)cc1 | -4 | 21757* | -7 | 4 | ? | -2
CC(=O)N1CCN(C(=O)COc2ccc(N(C)S(=O)(=O)c3cccs3)cc2)CC1 | -1 | 4220 | -7 | -2 | 0 | -1
SMILES | Anthrax LF inh2 | Bead autofluor | BoNT F protease | BJeLR viability | BoNT-A LC inh2 | 3CLpro inhibitor
O=C(CSc1nnc(Cn2c(=O)sc3ccccc32)n1CCc1ccccc1)N1CCOCC1 | 0 | 16901* | 2 | . | -1 | -9
CC(=O)c1c(C)[nH]c(C(=O)CSc2nnc(-c3ccco3)n2Cc2ccccc2)c1C | 0 | 16352* | 1 | 0 | 0 | 4
CCCCN(C(=O)CSc1nnc(-c2ccccc2OC)n1C)c1c(N)n(Cc2ccccc2)c(=O)[nH]c1=O | -2 | 2493 | -2 | -8 | 0 | 2
C(#Cc1ccccc1)CN1CCOCC1 | -8 | 4359 | -6 | 3 | 0 | -2
O=C1CC(N2CCN(c3cccc(C(F)(F)F)c3)CC2)C(=O)N1c1ccccc1 (stereo not given) | -2 | 20561* | 4 | 5 | ? | 4
Cc1ccsc1C1C2=C(CC(C)(C)CC2=O)Nc2ncnn21 (stereo not given) | -3 | 5800 | -12 | -6 | 0 | 6
CCOC(=O)/C(C(N)=NCC(C)C)=C(/O)c1ccccc1 | -2 | 3296 | -8 | 1 | 1 | -5
